This assay addresses furin, P09958. In words: furin cleavage Z-score vs untreated control; higher = more cleavage, active = 3.5 or more, inactive = 1 or less, 8 variable residues between constant flanks. An outline of the steps: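 Reactions of 0.01 ml ran for 7.5, 15 or 30 min in 50 mM HEPES pH 7.5 with CaCl2 and NaCl, at 1:10 enzyme:substrate. In them, purified furin acted on bead-held 8-mer peptides fused to a cDNA oligonucleotide. The cleavage Z-score was obtained by lowess-adjusting log sequencing counts of released DNA against furin-free reactions and scaling by median absolute deviation.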

The list shows a part of the results. The true hit rate is not given.

Sequence of furin, P09958 (P09958 whole entry, the tested form may be a part): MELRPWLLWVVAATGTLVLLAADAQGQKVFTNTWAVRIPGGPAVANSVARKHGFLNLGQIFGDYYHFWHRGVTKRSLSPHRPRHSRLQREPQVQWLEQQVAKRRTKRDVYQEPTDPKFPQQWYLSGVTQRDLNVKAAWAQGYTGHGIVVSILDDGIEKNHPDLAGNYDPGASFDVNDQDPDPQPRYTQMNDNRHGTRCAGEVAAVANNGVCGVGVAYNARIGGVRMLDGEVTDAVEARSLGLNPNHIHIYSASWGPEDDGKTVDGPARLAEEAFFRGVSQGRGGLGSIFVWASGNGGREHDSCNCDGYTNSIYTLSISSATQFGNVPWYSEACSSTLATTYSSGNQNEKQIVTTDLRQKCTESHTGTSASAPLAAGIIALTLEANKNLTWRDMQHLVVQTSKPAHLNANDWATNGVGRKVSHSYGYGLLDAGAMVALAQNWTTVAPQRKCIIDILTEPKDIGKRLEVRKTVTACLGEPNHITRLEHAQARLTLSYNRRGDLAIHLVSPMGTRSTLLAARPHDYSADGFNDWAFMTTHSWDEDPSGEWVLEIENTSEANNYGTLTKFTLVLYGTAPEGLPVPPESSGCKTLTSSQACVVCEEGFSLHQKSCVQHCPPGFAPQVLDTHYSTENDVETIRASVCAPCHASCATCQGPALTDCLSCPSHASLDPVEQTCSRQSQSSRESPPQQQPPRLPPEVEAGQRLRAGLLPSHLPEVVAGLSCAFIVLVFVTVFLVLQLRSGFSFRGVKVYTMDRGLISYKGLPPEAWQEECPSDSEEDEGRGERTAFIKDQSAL

As to CAEVVTPTWVAGNASASA [HC160], the “furin cleavage Z-score” value was 0.0725 (inactive) (7.5 min), -1.35 (inactive) (15 min) and -0.017 (inactive) (30 min).
CASPPRRARVAGNASASA [FS-1571]: the “furin cleavage Z-score” value is, setting by setting: (7.5 min) 0.556 (inactive); (15 min) 0.566 (inactive); (30 min) 3.24.
CALASRGARVAGNASASA [FS-267]: the “furin cleavage Z-score” value is -0.386 (inactive) (7.5 min), -0.302 (inactive) (15 min) and 0.249 (inactive) (30 min).
CAESDAAARVAGNASASA [HC1129]: the “furin cleavage Z-score” value (7.5 min) was -0.953 (inactive), the “furin cleavage Z-score” value (15 min) was -0.591 (inactive) and the “furin cleavage Z-score” value (30 min) was -1.03 (inactive).
With CAASRRRARVAGNASASA [FS-1187], the “furin cleavage Z-score” value reads like this: (7.5 min) 3.47; (15 min) 3.01; (30 min) 4.72 (active).
Consider CARSRRRSRVAGNASASA [FS-3095], for which the “furin cleavage Z-score” value is, setting by setting: (7.5 min) 1.94; (15 min) 0.692 (inactive); (30 min) 3.48.
For CAVAARRARVAGNASASA [FS-307] the same measures were 1.69, 3.8 (active) and 3.48.
As to CAGKFLADGGAGNASASA [HC809], the “furin cleavage Z-score” value by setting is: (7.5 min) -1.28 (inactive); (15 min) -0.358 (inactive); (30 min) -0.637 (inactive).
CAYLVAYQATAGNASASA [HC953]: the “furin cleavage Z-score” value (7.5 min) is -0.934 (inactive), the “furin cleavage Z-score” value (15 min) was -0.739 (inactive) and the “furin cleavage Z-score” value (30 min) is -1.07 (inactive).
For the sequence CALIVFPDLGAGNASASA [HC1450], the “furin cleavage Z-score” value reads like this: (7.5 min) -0.678 (inactive); (15 min) -1.11 (inactive); (30 min) -0.0519 (inactive).
Regarding CARRRRHRSYAGNASASA [FS-2078], the “furin cleavage Z-score” value (7.5 min) is 6.85 (active), the “furin cleavage Z-score” value (15 min) was 11.1 (active) and the “furin cleavage Z-score” value (30 min) was 9.14 (active).
As to CARRRRASAPAGNASASA [FS-3062], the “furin cleavage Z-score” value (7.5 min) is 7.44 (active), the “furin cleavage Z-score” value (15 min) was 6.83 (active) and the “furin cleavage Z-score” value (30 min) is 5.33 (active).
Take CARRRRPGGPAGNASASA [FS-2792]: the “furin cleavage Z-score” value is -0.8 (inactive) (7.5 min), -0.454 (inactive) (15 min) and 0.146 (inactive) (30 min).
On to CARRRRHSPPAGNASASA [FS-2453], for which the “furin cleavage Z-score” value is 5.59 (active) (7.5 min), 8.37 (active) (15 min) and 6.78 (active) (30 min).
Turning to CARRRRHEGPAGNASASA [FS-2233], the “furin cleavage Z-score” value by setting is: (7.5 min) 3.52 (active); (15 min) 4.96 (active); (30 min) 4.69 (active).
Take CARCTTPCSGAGNASASA [HC1953]: the “furin cleavage Z-score” value was -0.496 (inactive) (7.5 min), -1.94 (inactive) (15 min) and -0.955 (inactive) (30 min).
Turning to CAENVTSTWVAGNASASA [HC2181], the “furin cleavage Z-score” value by setting is: (7.5 min) 0.856 (inactive); (15 min) -1.06 (inactive); (30 min) 0.371 (inactive).
Take CAPGGGQIVGAGNASASA [HC173]: the “furin cleavage Z-score” value reads like this: (7.5 min) -0.67 (inactive); (15 min) -2.32 (inactive); (30 min) 0.322 (inactive).
CAVVVTSTWVAGNASASA [HC2150]: the “furin cleavage Z-score” value reads like this: (7.5 min) -0.0276 (inactive); (15 min) -0.308 (inactive); (30 min) -1.74 (inactive).
Turning to CAEVVTSLWVAGNASASA [HC2205], the “furin cleavage Z-score” value by setting is: (7.5 min) 0.73 (inactive); (15 min) -1.3 (inactive); (30 min) -0.955 (inactive).
On to CAACTTPCSGAGNASASA [HC1943], for which the “furin cleavage Z-score” value reads like this: (7.5 min) -1.45 (inactive); (15 min) -0.341 (inactive); (30 min) -0.2 (inactive).
Regarding CASTPCSAMLAGNASASA [HC2546], the “furin cleavage Z-score” value is 1.06 (7.5 min), 0.507 (inactive) (15 min) and -0.199 (inactive) (30 min).
For the sequence CARSTRFAATAGNASASA [FS-2188], the “furin cleavage Z-score” value (7.5 min) is -0.54 (inactive), the “furin cleavage Z-score” value (15 min) was -0.334 (inactive) and the “furin cleavage Z-score” value (30 min) worked out at 1.52.
CARRRRAAATAGNASASA [FS-2784]: the “furin cleavage Z-score” value (7.5 min) was 8.16 (active), the “furin cleavage Z-score” value (15 min) was 6.75 (active) and the “furin cleavage Z-score” value (30 min) was 5.42 (active).
For CARSRRHSPHAGNASASA [FS-2462], the “furin cleavage Z-score” value reads like this: (7.5 min) 9.64 (active); (15 min) 10.4 (active); (30 min) 9.06 (active).
For the sequence CARHHRAAATAGNASASA [FS-2142], the “furin cleavage Z-score” value (7.5 min) was -0.187 (inactive), the “furin cleavage Z-score” value (15 min) is 1.63 and the “furin cleavage Z-score” value (30 min) came to 1.18.
On to CARRRRLLIKAGNASASA [FS-2597], for which the “furin cleavage Z-score” value runs as follows: (7.5 min) -0.832 (inactive); (15 min) -0.657 (inactive); (30 min) -0.82 (inactive).
On to CARRRRHTFKAGNASASA [FS-2374], for which the “furin cleavage Z-score” value by setting is: (7.5 min) 6.02 (active); (15 min) 8.84 (active); (30 min) 8.36 (active).
For CARSRRVQCHAGNASASA [FS-2091] the same measures were -0.135 (inactive), -0.538 (inactive) and -0.773 (inactive).

The values are drawn from the supplement of paper PMC3545927.
